An excerpt weighted towards active compounds, which were near 4.2% of everything screened.
ssDAF-12 act = activates DAF-12 receptor from parasite S. stercoralis; actives 1% (n = 370,000); HEK293 ssDAF-12/GRIP1 lit1-tk-luc reporter, luminescence; % of 3 µM dafachronic acid response; AID 652126; activation, % at 6.8 µM;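 active = activation above the mean over all tested compounds plus 3 SD, cut at about 0.9% in these data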;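 also: 0% = DMSO-only wells and 100% = 3 µM delta7-dafachronic acid wells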
hgDAF12 agonist = hgDAF-12 agonism, primary luciferase screen; HEK293 GAL4-hgDAF12 UAS-luciferase reporter, agonist luminescence; normalized to butyrate control; activation, % at 6.8 µM; actives 1.8% (n = 370,000);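 active = activation above a cutoff set at the mean of all screened compounds plus 3 SD, cut at about 10% in these data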;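 also: 0% = DMSO wells and 100% = sodium butyrate wells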
DAX1 inh = inhibitors of DAX1 repression of SF-1 activated StAR promoter. HEK293T StAR-luciferase reporter, SF-1/DAX-1 repression relief. inhibition, % at 6.8 µM. actives 1.1% (n = 370,000);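 active = inhibition above the mean over all tested compounds plus 3 SD, cut at about 3.6% in these data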;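 also: 0% = DAX-1 cells with DMSO and 100% = cells lacking DAX-1 with DMSO; higher inhibition means more luminescence from relief of DAX-1 repression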
esBAF inh = inhibitors of esBAF chromatin remodeling in mouse ES cells | Bmi1-luciferase knock-in reporter, 24 h; 100% = twice the neutral-well signal | reporter increase, % at 12.5 µM | actives 2% (n = 350,000) | AID 602393; in the data active = activation above about 40%; inconclusive = no clear call, values can overlap the other calls;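 also: 0% = median of the plate's neutral control wells and 100% = double that signal; a rise in the Bmi1 reporter signal indicates esBAF inhibition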
Wnt act = activates Wnt/beta-catenin signaling in a reporter cell assay; activation, % at 9.35 µM; activator, plate reader; AID 743398; actives 1.2% (n = 300,000); in the data active = activation above about 30%, passing the limit was not always enough; inconclusive = no clear call, values can overlap the other calls;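 also: 0% = neutral control wells and 100% = positive control wells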
hcDAF12 agonist = activates DAF-12 receptor from parasite H. contortus | HEK293 hcDAF-12 lit1-tk-luc reporter, luminescence; 0% DMSO, 100% Δ7-dafachronic acid | activation, % at 6.8 µM | actives 1.4% (n = 370,000) | AID 652067;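 active = activation above the mean of all tested compounds plus 3 SD, cut at about 5.5% in these data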;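 also: 100% = response to 3 µM Δ7-dafachronic acid high control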
DAX1 conf = confirmation of human DAX1 (NR0B1) inhibitors. shares compounds with DAX1 inh. HEK293T StAR-promoter luciferase reporter, SF-1/DAX-1 repression. inhibition, % at 6.8 µM. actives 87% (n = 2,400);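 active = inhibition above the average of every tested compound plus 3 SD, cut at about 3.8% in these data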;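 also: 0% = DAX-1 cells with DMSO and 100% = no DAX-1 control cells with DMSO; active compounds raise luminescence by relieving repression of the StAR reporter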
Target sequence (P51843 whole entry, looked up): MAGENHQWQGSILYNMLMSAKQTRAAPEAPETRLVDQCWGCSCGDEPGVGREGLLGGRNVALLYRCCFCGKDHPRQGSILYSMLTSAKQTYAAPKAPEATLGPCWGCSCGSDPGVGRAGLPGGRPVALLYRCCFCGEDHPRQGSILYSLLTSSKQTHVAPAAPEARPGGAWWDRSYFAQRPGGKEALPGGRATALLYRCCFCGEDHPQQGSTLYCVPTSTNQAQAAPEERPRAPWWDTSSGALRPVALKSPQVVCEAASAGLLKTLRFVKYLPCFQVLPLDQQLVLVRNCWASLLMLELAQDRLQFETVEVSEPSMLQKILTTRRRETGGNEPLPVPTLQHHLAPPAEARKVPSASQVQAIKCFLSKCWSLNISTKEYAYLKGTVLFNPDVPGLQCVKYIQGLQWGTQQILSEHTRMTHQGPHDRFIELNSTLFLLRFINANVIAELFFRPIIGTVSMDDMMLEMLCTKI
SF1 mutant ctr = counter-screen for DAX1 inhibitors: nonselective inhibitors with SF-1 AF2 mutant. shares compounds with DAX1 inh. HEK293 StAR-luciferase, luminescence. AID 652136. actives 78% (n = 2,400). inhibition, % at 6.8 µM;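 active = inhibition above the mean of all tested compounds plus 3 SD, cut at about 3% in these data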;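 also: 0% = DAX-1 transfected cells with DMSO and 100% = cells without DAX-1 with DMSO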
LXR ag = counter-screen for hcDAF-12 agonists: agonists of human LXR-beta | AID 743027 | 3,400 tested, under 10 active | activation, % at 6.8 µM | shares compounds with hcDAF12 agonist | HEK293 Gal4-LXR tk-luc reporter, luminescence, 24 h; normalized: DMSO 0%, positive control 100%;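 active = mean percent activation of the reporter above a cutoff set as the average over tested compounds plus their standard deviation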
hcDAF12 ag = hcDAF-12 agonism, confirmation assay; shares compounds with hcDAF12 agonist; HEK293 hcDAF-12 lit1-tk-luc reporter, luminescence; % of Δ7-dafachronic acid response; activation, % at 6.8 µM; actives 61% (n = 3,400); AID 743032;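 active = mean activation across triplicate tests above the threshold derived from the earlier primary screen, cut at about 5.5% in these data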;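 also: 0% = DMSO only wells and 100% = 3 µM Δ7-dafachronic acid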
hgDAF12 conf = confirmation of H. glycines DAF-12 agonists | actives 80% (n = 3,300) | shares compounds with hgDAF12 agonist | activation, % at 6.8 µM | HEK293 GAL4-hgDAF12 luciferase reporter, agonist mode; percent of butyrate response;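 active = mean activation over triplicate wells above the hit cutoff derived from the earlier primary screen, cut at about 11% in these data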;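 also: 0% = DMSO low control and 100% = 2 mM sodium butyrate high control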
LXRb DAF12 ctr = counter-screen for DAF-12 agonists: agonists of human LXR-beta; shares compounds with hgDAF12 agonist; HEK293 Gal4-LXR luciferase reporter, 24 h; activation, % at 6.8 µM; 3,300 tested, under 10 active; AID 743051;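 active = mean activation of the triplicate above a set limit carried over from the primary screen, none filed active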
The depositor's hits bear a star; ? = inconclusive; . = no result shown.

SMILES	ssDAF-12 act	hgDAF12 agonist	DAX1 inh	esBAF inh	Wnt act	hcDAF12 agonist	DAX1 conf	SF1 mutant ctr	hgDAF12 conf	LXRb DAF12 ctr	others
O=C(NCC[C@@H]1CC[C@@H](NS(=O)(=O)c2ccc(F)cc2)[C@@H](CO)O1)Nc1ccc(F)cc1	.	.	.	13	.	.	.	.	.	.
O=C(OCC(=O)N1CCN(c2ccccc2)CC1)c1ccccc1[N+](=O)[O-]	0	15*	6.2*	-8	-1	4	9.4*	3.6*	10	1
Cc1cccc(C)c1OCc1cc(C(=O)N2CCN(c3ccc(F)cc3)CC2)no1	0	14*	5.9*	45*	1	5	4.5*	3.6*	15*	1
CC1=CCC(C(=O)O)C(C(=O)Nc2ccc(-c3nc4ccc(C)cc4s3)cc2)C1 (stereo unspecified)	1.9*	13*	6.1*	-20	58*	6.7*	2	1	5	0	LXR ag=0;hcDAF12 ag=3
CO[C@H]1CN(C)C(=O)c2ccc(NS(=O)(=O)C3CCCCC3)cc2OC[C@@H](C)NC[C@H]1C	.	.	.	-2	.	.	.	.	.	.
CCCC#Cc1ccc2c(c1)O[C@@H](CN(C)C)[C@@H](C)CN([C@H](C)CO)S2(=O)=O	.	.	.	-3	.	.	.	.	.	.
O=C(COc1ccccc1[N+](=O)[O-])Nc1cccc(S(=O)(=O)N2CCCC2)c1	-2	-2	-2	9	-8	-3	.	.	.	.
Clc1ccc(COn2c(-c3ccc(Cl)cc3)nc3ccccc32)cc1	-2	0	-1	-2	19	-1	.	.	.	.
Cc1cc(O)c(C(=O)/C=C/c2ccccc2)c(=O)o1	0	2	0	27	12	1	.	.	.	.
CO[C@H]1CN(C)C(=O)c2ccc(NC(=O)C3CC3)cc2OC[C@H](C)N(CC2CCCC2)C[C@H]1C	.	.	.	8	.	.	.	.	.	.
COc1ccccc1S(=O)(=O)N[C@H]1C=C[C@H](CC(=O)NCc2cc(F)cc(F)c2)O[C@H]1CO	.	.	.	-1	.	.	.	.	.	.
COc1ccc(/C=C/c2nc3ccccc3n2Cc2ccc(OC)c(OC)c2)cc1	0.9*	27*	5.9*	?	23	7.7*	19*	6.8*	15*	1	LXR ag=1;hcDAF12 ag=8.6*
COc1ccc2cc(CCC(C)=O)ccc2c1	0	14*	5.2*	58*	2	3	9.6*	7.9*	16*	1
CC(C)N(C(=O)CSc1nc2ccccc2n1-c1ccccc1)C(C)C	-1	-2	-1	-8	.	-2	.	.	.	.
CCn1cc(Cl)c(C(=O)Nc2cccc(C(F)(F)F)c2)n1	-1	3	0	28	2	1	.	.	.	.
COc1ccc(C(=O)Nc2cccc(OC)c2)cc1	1.0*	16*	5.4*	8	19	4	14*	0	16*	1
CCC(=O)Nc1ccc(OCc2nc3ccccc3s2)cc1	2.5*	20*	9.4*	.	41*	11*	15*	7.7*	16*	1	LXR ag=1;hcDAF12 ag=11*
CSCCC(=O)N1CCC(n2nccc2NC(=O)c2ccc3c(c2)OCO3)CC1	0	23*	6.3*	61*	16	2	6.3*	5.7*	16*	0
O=C(Nc1cccnc1Cl)c1ccc2c(Cl)c3c(nc2c1)CCC3	0	17*	5.0*	.	?	6	16*	6.1*	20*	1
CC(C)NC(=O)N1[C@@H](CO)[C@@H]2c3ccccc3N(C(=O)Nc3cccc(Cl)c3)C[C@@H]21	.	.	.	3	.	.	.	.	.	.
CC(=O)c1cccc(OCc2cc(C(=O)N3CCSCC3)no2)c1	-1	14*	4.8*	.	?	4	6.6*	6.3*	15*	0
Cc1ccc(C=Cc2ccccn2)cc1	0	13*	7.5*	20	-1	3	12*	4.9*	20*	1
CN(CC(=O)Nc1cccc(F)c1)C(=O)c1ccc2c(c1)OCCO2	0	2	0	39	4	-1	.	.	.	.
Cc1ccc(OCC(=O)N2CCc3ccccc32)cc1	1.6*	22*	5.1*	41	26	11*	15*	9.1*	13*	1	LXR ag=1;hcDAF12 ag=5.7*
CN1[C@H](C(=O)NC2Cc3ccccc3C2)[C@@H](CO)[C@@H]2Cn3c(ccc(C4=CCCC4)c3=O)[C@@H]21	.	.	.	1	.	.	.	.	.	.
SMILES	ssDAF-12 act	hgDAF12 agonist	DAX1 inh	esBAF inh	Wnt act	hcDAF12 agonist	DAX1 conf	SF1 mutant ctr	hgDAF12 conf	LXRb DAF12 ctr	others
COc1ccc(C#Cc2c(-c3ccccc3)n(C)c3ccccc23)cc1	0	0	0	1	-4	3	.	.	.	.
CCN(CC)CCN(C(=O)c1ccc2ncsc2c1)c1nc2cc3c(cc2s1)OCO3	2.6*	17*	15*	55*	21	16*	11*	11*	15*	1	LXR ag=1;hcDAF12 ag=11*
O=C(Nc1nc2cc3c(cc2s1)OCCO3)C1=COCCO1	-3	-17	-3	-85	-17	-6	.	.	.	.
CN1[C@@H]2c3ccc(-c4ccccc4F)c(=O)n3C[C@@H]2[C@@H](CO)[C@@H]1C(=O)NCc1ccncc1	.	.	.	0	.	.	.	.	.	.
CCCCNC(=O)Nc1nc2ccccc2s1	0	15*	5.5*	.	13	3	11*	4.8*	15*	1
C[C@@H]1CN([C@H](C)CO)C(=O)c2cc(NS(=O)(=O)c3cn(C)cn3)ccc2O[C@@H]1CN(C)C(=O)Nc1ccc2c(c1)OCO2	.	.	.	7	.	.	.	.	.	.
O=C(N/N=C/c1cccnc1)c1ccccc1	-1	5	1	18	4	0	.	.	.	.
CO[C@H]1CN(C)C(=O)c2ccc(NC(=O)C3CC3)cc2OC[C@@H](C)N(CC2CCOCC2)C[C@@H]1C	.	.	.	5	.	.	.	.	.	.
Cn1c(=N)n(CC(=O)c2cccs2)c2ccccc21	1	17*	6.0*	44*	29	15*	4.3*	4.0*	13*	0	LXR ag=1;hcDAF12 ag=9.5*
O=C(Nc1nc2c(F)cccc2s1)c1ccco1	1	16*	4.8*	31	43*	5.6*	6.8*	6.7*	17*	1

Screening results (PubChem)
